Measured values reported in PubChem BioAssay AID1030 (National Center for Advancing Translational Sciences (NCATS), 2008).
The campaign covered roughly 220,000 compounds. About 16,000 (7.3%) were called active. A call without a number means that no potency is given here. Inconclusive results (about 25%) are left out. Many of the other results were omitted from the sample, so actives are more common in it than they were. Unmarked numbers belong to inactive results. The call rests on the fitted dose curve; in most records, active means well fitted inhibition curve with a large enough effect (not every such curve was filed as active); inconclusive means small, poorly fitted or top-dose-only effect, or another doubt; inactive means no such curve, though single readings can be large or run the other way.

Target: Aldehyde dehydrogenase 1A1 (Homo sapiens) (UniProt P00352)
Assay: qHTS Assay for Inhibitors of Aldehyde Dehydrogenase 1 (ALDH1A1)
Details: Purified ALDH1A1, NADH fluorescence, propionaldehyde substrate; series mostly up to 75.3 µM
Potency means the concentration at half of the fitted maximal effect.

Aldehyde dehydrogenase 1A1 (Homo sapiens), sequence (P00352 whole entry, looked up): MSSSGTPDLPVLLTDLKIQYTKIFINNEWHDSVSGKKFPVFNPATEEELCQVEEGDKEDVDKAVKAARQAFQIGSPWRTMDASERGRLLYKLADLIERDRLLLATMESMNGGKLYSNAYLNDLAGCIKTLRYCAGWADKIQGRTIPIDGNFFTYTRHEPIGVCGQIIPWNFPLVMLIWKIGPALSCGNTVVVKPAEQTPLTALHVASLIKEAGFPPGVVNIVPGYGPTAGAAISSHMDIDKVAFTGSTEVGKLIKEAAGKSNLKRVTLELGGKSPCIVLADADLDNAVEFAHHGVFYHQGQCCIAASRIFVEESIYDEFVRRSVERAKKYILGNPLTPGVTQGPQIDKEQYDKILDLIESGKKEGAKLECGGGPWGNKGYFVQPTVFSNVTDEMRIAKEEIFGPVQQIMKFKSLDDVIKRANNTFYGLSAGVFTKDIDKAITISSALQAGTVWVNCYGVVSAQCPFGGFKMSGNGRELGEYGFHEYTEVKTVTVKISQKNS

SMILES | Potency | activity, negative = inhibition
COc1ccc(-c2nc(SCC(=O)N3CCOCC3)n[nH]2)cc1 | inactive | –
CC1Cc2cc(/C(O)=C3\C(=O)C(=O)N(CCN4CCOCC4)C3c3ccccc3F)ccc2O1 (centres undefined) | inactive | –
Cc1ccnc(NS(=O)(=O)c2ccc(NC(=O)c3ccc(S(=O)(=O)N(C)C)cc3)cc2)n1 | inactive | –
Cn1c(NN)nc2sc3c(c2c1=O)CCC3 | inactive | –
CC(C)N(C(=O)Cn1c(SCC(=O)N2CCN(c3ccccc3)CC2)nc2ccccc21)C(C)C | 25.1 µM (active) | –
Cc1nc(N)[nH]c(=O)c1Oc1cccc(C(F)(F)F)c1 | inactive | –
O=C(Cc1ccc(-c2ccccc2)cc1)NC(c1ccccc1)c1ccccc1 | 10 µM (active) | –
O=C(CSc1nc2[nH]ncc2c(=O)n1-c1ccccc1)N1CCCc2ccccc21 | inactive | –
CC(=O)Cc1nsc(NC(=O)c2csc3c2CCCC3)n1 | inactive | –
O=C(Nc1ccc(Cl)cc1)N1CCc2[nH]c3ccccc3c2C1 | inactive | –
O=C(Cc1ccccc1)NNS(=O)(=O)c1ccc([N+](=O)[O-])cc1 | inactive | –
CCN(CC)CCCSc1nc2ccccc2s1 | inactive | –
CCCCC(C(=O)OCC(=O)c1ccc(OC)cc1)N1C(=O)c2ccccc2C1=O (centres undefined) | inactive | –
COC(=O)C1=C(N)Oc2c(oc(CO)cc2=O)C1c1c(F)cccc1Cl (centres undefined) | inactive | –
O=c1[nH]c(SCc2ccccc2)nnc1-c1ccccc1 | inactive | –
O=C(CSc1nnnn1-c1ccc(O)cc1)N1N=C(c2ccc3ccccc3c2)CC1c1ccccc1 (centres undefined) | inactive | –
CCn1c(=O)cc(SCC(=O)NCc2ccc3c(c2)OCO3)c2ccccc21 | inactive | –
CCC1(CC)NC(=O)N(Cc2nc3ccccc3s2)C1=O | inactive | –
Cn1c(N)c(C(=O)COC(=O)c2cnc(Cl)c(Cl)c2)c(=O)n(C)c1=O | 8.91 µM (active) | –
O=[N+]([O-])c1ccc2c(c1)C(N1CCOCC1)/C(=C/C1(O)CCCCC1)O2 (centres undefined) | 10 µM (active) | –
O=C1N=C(N2CCOCC2)S/C1=C\C=C/c1ccccc1 | inactive | –
COC(=O)C/C=C/[C@@H](C)[C@H](NC(=O)OCC(Cl)(Cl)Cl)c1ccccc1 | inactive | –
Cc1cc(C)nc(N(C#N)CC(=O)Nc2ccccc2)n1 | 15.8 µM (active) | –

SMILES | Potency | activity, negative = inhibition
CN(CC(=O)Nc1ccc(S(=O)(=O)N2CCCC2)cc1)Cc1ccc(Cl)c(Cl)c1 | 20 µM (active) | –
Cc1cc(C)cc(OCC(=O)Nc2ccc(S(=O)(=O)Nc3ccccn3)cc2)c1 | inactive | –
Cn1c(=O)c2c(nc(SCCNS(=O)(=O)c3ccccc3)n2C)n(C)c1=O | inactive | –
Cc1nc2ccccn2c1C(=O)NN=C1CCN(C)CC1 | 20 µM (active) | –
O=C(N/N=C/c1cc2c(cc1Br)OCO2)C1COc2ccccc2O1 (centres undefined) | 25.1 µM (active) | –
Cc1noc(C)c1-c1nc(CSc2ccc(Cl)cc2)no1 | inactive | –
Cc1cc(NC(=O)COn2nnc3ccccc32)no1 | inactive | –
N#CC1=C(N)Oc2n[nH]c(CSc3ccccc3)c2C12C(=O)Nc1ccccc12 (centres undefined) | 10 µM (active) | –
CCN(C(=O)CN1CCN(Cc2ccccc2)CC1)c1c(N)n(Cc2ccccc2)c(=O)[nH]c1=O | inactive | –
O=C(COc1ccccc1)NCc1ccc2c(c1)OCO2 | inactive | –
O=C(/C=C/c1ccccc1)c1ccccc1O | inactive | –
Cc1cc([N+](=O)[O-])ccc1NC(=O)c1ccc(NC(=O)C(C)C)cc1 | inactive | –
Cc1cc(-c2n[nH]c(=S)n2/N=C/C(Br)=C/c2ccccc2)n[nH]1 | 17.8 µM (active) | –
O=C(CNCc1ccc(Cl)cc1)Nc1cccc(C(=O)O)c1 | inactive | –
CCOc1ccc(Br)cc1S(=O)(=O)N1CCC(C(=O)O)CC1 | inactive | –
COc1ccc(OC)c(S(=O)(=O)Nc2ccccc2F)c1 | inactive | –
CCCCNC(=O)c1ccc(-n2c(=S)[nH]c3ccccc3c2=O)cc1 | inactive | –
COc1ccc(N2CCN(C(=O)CSc3ncnc4c3cnn4-c3ccc(OC)cc3)CC2)cc1 | inactive | –
COc1ccccc1CN(C)c1nnnn1-c1ccccc1 | inactive | –
C/C(=N/NC(=O)c1ccc(Br)o1)c1ccc(C)o1 | inactive | –
CC1(C)CC(N(Cc2ccccc2)C(=O)Cc2ccccc2)CCO1 (centres undefined) | inactive | –
CS(=O)(=O)c1ccc2nc(NC(=O)C3CCCCC3)sc2c1 | inactive | –
COc1ccc(NC(=O)c2cc3nc(-c4ccccc4)cc(C)n3n2)cc1OC | inactive | –

SMILES | Potency | activity, negative = inhibition
Cc1nn(Cc2ccc(Cl)cc2)c(Cl)c1/C=N/NC(=O)CNc1ccccc1F | inactive | –
O=C(/C=C/c1cccs1)NCc1cccnc1 | inactive | –
Nc1ccc(Oc2ccc(Cl)cc2)cc1 | inactive | –
C/C(=N/NC(=O)c1ccn(C)n1)c1ccncc1 | inactive | –
O=C(/C=C/c1ccccc1)Oc1coc(CSc2ncccn2)cc1=O | inactive | –
COc1ccccc1C1CCN(C(=S)Nc2ccc(Br)cc2)CC1 | inactive | –
O=C(/C=C/c1ccc(F)cc1)NCCNC(=O)/C=C/c1ccc(F)cc1 | inactive | –
COCCCNC(=O)C1CCC(CNS(=O)(=O)c2ccc(OC)cc2)CC1 (centres undefined) | inactive | –
COc1ccc2cc(-c3[nH]ncc3CNCCn3nc(C)cc3C)ccc2c1 | inactive | –
CS(=O)(=O)c1ccc2nc(NC(=O)C3C4C=CC(C4)C3C(=O)O)sc2c1 (centres undefined) | 5.62 µM (active) | –
Cc1cc(Cl)c(S(=O)(=O)NCC2CCCO2)cc1OCC(N)=O (centres undefined) | inactive | –
O=C1NC(c2ccc(-c3ccccc3[N+](=O)[O-])o2)C(C(=O)c2ccc(Cl)cc2)C(O)(C(F)(F)F)N1 (centres undefined) | 20 µM (active) | –
CCC(C)(C)C1CCC(=NNC(=O)c2ccc(Br)o2)CC1 (centres undefined) | inactive | –
Cc1ccc(C(=O)COC(=O)CCCC(=O)NC2CCCCC2)cc1[N+](=O)[O-] | inactive | –
C/[N+]([O-])=C\c1ccc([N+](=O)[O-])o1 | inactive | –
Cc1ccc(S(=O)(=O)N(C)C)cc1NC(=O)COC(=O)c1c(C)noc1C | inactive | –
O=C1c2ccccc2C(=O)N1CCCSc1ccccc1 | – | -6.74% [at 13.5 µM]
O=C(NC1CC1)c1ccc(-c2ccccc2)cc1 | inactive | –
CC(C)=C1C2CCC1C1C(=O)N(NC(=O)c3ccco3)C(=O)C21 (centres undefined) | inactive | –
NS(=O)(=O)c1ccc(CCNC(=O)CCCn2c(SCC(=O)N3CCCC3)nc3ccsc3c2=O)cc1 | inactive | –
Cc1c(Cl)cccc1NC(=S)NCc1ccc2c(c1)OCO2 | inactive | –
O=S(=O)(c1cccs1)N1CCN(Cc2ccccc2)CC1 | inactive | –
O=c1[nH]c(CN2CCOCC2)nc2scc(-c3ccccc3)c12 | inactive | –
